Reference: PubChem BioAssay AID651725 (National Center for Advancing Translational Sciences (NCATS), 2012)
Among all 360,000 compounds or so, about 2,000 (0.56%) were called active. Another 2% or so got no clear call; they are omitted. Rule as the data show it: active = activity change below about -65%; inconclusive = mostly about -30% to -63%; inactive = weaker than that. Only a selection was taken, and actives are over-represented in it overall.

biological target: Homeobox protein SIX1 (Homo sapiens) + Protein phosphatase EYA2 (Homo sapiens) (UniProt Q15475+O00167); assay: qHTS Assay for Inhibitors of the Six1/Eya2 Interaction; details: AlphaScreen GST-Six1/His-Eya2 binding, biochemical; stronger effect = lower value
Sequence (O00167 whole entry, looked up): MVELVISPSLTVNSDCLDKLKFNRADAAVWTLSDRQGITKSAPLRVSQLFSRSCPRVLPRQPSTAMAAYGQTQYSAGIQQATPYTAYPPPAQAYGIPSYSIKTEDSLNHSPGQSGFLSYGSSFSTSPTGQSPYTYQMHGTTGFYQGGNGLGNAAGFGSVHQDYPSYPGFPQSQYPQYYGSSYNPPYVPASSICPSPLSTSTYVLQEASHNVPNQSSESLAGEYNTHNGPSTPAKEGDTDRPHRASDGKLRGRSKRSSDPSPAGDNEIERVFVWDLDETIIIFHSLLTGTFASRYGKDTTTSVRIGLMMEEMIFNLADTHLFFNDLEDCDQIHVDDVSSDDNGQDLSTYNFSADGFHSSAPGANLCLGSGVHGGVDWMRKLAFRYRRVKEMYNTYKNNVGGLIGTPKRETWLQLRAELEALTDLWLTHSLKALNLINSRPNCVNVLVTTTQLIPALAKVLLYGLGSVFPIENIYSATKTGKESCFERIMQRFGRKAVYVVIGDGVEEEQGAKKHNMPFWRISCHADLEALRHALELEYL
Sequence (Q15475 whole entry, looked up): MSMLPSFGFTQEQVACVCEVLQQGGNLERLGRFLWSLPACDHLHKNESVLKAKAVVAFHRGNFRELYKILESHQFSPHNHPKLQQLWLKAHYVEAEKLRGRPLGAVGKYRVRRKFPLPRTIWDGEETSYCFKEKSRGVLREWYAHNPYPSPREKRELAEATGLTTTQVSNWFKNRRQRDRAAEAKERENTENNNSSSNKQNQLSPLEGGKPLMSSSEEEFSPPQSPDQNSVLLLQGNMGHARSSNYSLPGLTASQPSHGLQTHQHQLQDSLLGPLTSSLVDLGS
Method in brief: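 Compounds are tested against tagged Six1 and Eya2 proteins bridged by glutathione donor and nickel acceptor beads; after a one-hour incubation at 37 °C without light, AlphaScreen emission is recorded.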
% is scaled to controls: 0 for no effect and ±100 for the full control effect.

Activity change, active:
CCN1CCN(C(c2cccnc2)c2cc(Cl)c3cccnc3c2O)CC1 (stereo not given) -90.1%
COc1cccc(/C=N/Nc2ncc(C(F)(F)F)cc2Cl)c1O -91.7%
Oc1c(C(c2ccccn2)N2CCOCC2)ccc2cccnc12 (stereo not given) -91.8%
Cc1nnc(N/N=C/c2ccccn2)[nH]c1=O -72.8%
COc1ccc(NC(=O)CCC(=O)Nc2cc(OC)c(NC(=O)c3ccco3)cc2OC)c(OC)c1 -72.1%
O=C(CSc1cccc2cccnc12)N/N=C/c1cccnc1 -80.7%
Oc1ccc(N=Nc2nccs2)c(O)c1 -77.5%
CCN(CC)c1ccc(/C=N/NC(=O)c2cnccn2)c(O)c1 -91.7%
CCOC(=O)N1CCN(C(c2cccnc2)c2ccc3cccnc3c2O)CC1 (stereo not given) -88.9%
CC(=O)/C(=N\Nc1ccc(Cl)cc1Cl)Sc1cccc2cccnc12 -91.1%
COc1ccc(Nc2nc(-c3cccnc3)nc3ccccc23)cn1 -65.3%
C/C(=N\NC(=O)Cc1ccc(Cl)cc1)c1ccccn1 -85.5%
O=c1[nH]c2ccccc2n2c(-c3ccccc3)nnc12 -65.3%
C/C(=N\NC(=O)c1ccccc1F)c1ccccn1 -91.6%
CC(NC(=O)c1ccco1)C(=O)Nc1nc(-c2ccccn2)cs1 (stereo not given) -83.1%

Activity change, inactive:
O=C(CN1C(=O)c2cccc3cccc(c23)C1=O)N1CCCCC1 2.22%
C[C@H](NC(=O)[C@@H]1CCCN1C(=O)[C@@H]1CCCN1C(=O)c1ccccc1)c1ccccc1 0.523%
COC(=O)[C@@]12C[C@@H](CC(=O)NCCCCc3ccccc3)C(=O)N(Cc3ccccc3)C1=CCC(C)(C)C2 -3.62%
CC(C)(C)C(=O)NCCCNc1ccc([N+](=O)[O-])cc1 -1.69%
COc1ccc2c(c1)CCCO[C@]21O[C@H](CCO)C[C@H](O)[C@H]1O 6.3%
O=C(COC(=O)COc1cc(Cl)c(Cl)cc1Cl)NC1CC1 3.24%
COc1ccccc1NC(=O)COC(=O)COc1ccccc1F 6.13%
CCOc1ccc(NC(=S)N2CCCCCC2)cc1 -13.8%
O=S1(=O)CCN(Cc2ccccc2)CC1 -0.459%
O=C(NCc1ccccc1)C(c1ccc(F)cc1)N1CCN(C(=O)C2CCCO2)CC1 (stereo not given) 20.6%
COc1ccc(COC[C@H](CC(C)C)N2CCN(C(=O)c3cccc(C(F)(F)F)c3)CCC2=O)cc1 9.97%
Cn1c(=O)c2c(nc(N/N=C/c3cccs3)n2Cc2ccc(Br)cc2)n(C)c1=O 29.6%
COC(=O)[C@@]12C[C@@H](CC(=O)N3CCCCC3)C(=O)N(Cc3ccc4c(c3)OCO4)C1=CCC(C)(C)C2 -15.9%
O=C(NC1CCCC1)C1c2ccccc2OCC(=O)N1CC(F)(F)F (stereo not given) -3%
COc1ccc(S(=O)(=O)N[C@@H]2C=C[C@@H](CC(=O)N3CCc4ccccc4C3)O[C@@H]2CO)cc1 -3.17%
O=C1NC[C@H](Cc2ccc(O)cc2)N(C[C@@H]2CCCN2C[C@H](Cc2ccccc2)N2C[C@H](Cc3ccccc3)N(CC3CCCCC3)C(=O)C2=O)C1=O 9.57%
O=C(CSc1nc2ccccc2o1)N1CCN(c2ccccc2)CC1 0.782%
COc1cc(N2C(=O)CSC2=S)cc(OC)c1OC -9.23%
CCC(C)CN1C(=O)CSCC1(C)C(=O)NCc1ccccc1 (stereo not given) 7.26%
O=C(/C=C/[C@H]1O[C@@H](n2cnc3c(NC(=O)c4ccccc4)ncnc32)[C@H](O)[C@@H]1O)NCc1ccccc1 -0.266%
O=C(C(=O)N1CCC(c2ccccc2)CC1)c1ccccc1 -2.34%
Cc1ccc(/C=C/C(=O)OCC(=O)Nc2cccnc2Cl)cc1 -0.924%
COc1ccc(NC(=O)C2(C)Cc3c(-c4cccc(NC(C)=O)c4)ccnc3O2)cc1OC (stereo not given) -4.36%
Cc1ccc(S(=O)(=O)C2C(=O)NC3(C)CC2c2ccccc2O3)cc1 (stereo not given) 6.28%
CCC(C(=O)NCc1ccccc1)n1c(Cc2cc(F)cc(F)c2)nc2ccccc21 (stereo not given) -0.68%
CC1(C(=O)NCc2ccccc2)CN(S(C)(=O)=O)CC(=O)N1CC(F)(F)F (stereo not given) 2.8%
Cc1ccccc1CN1C(=O)CSCC1(C)C(=O)Nc1c(C)cccc1C (stereo not given) -3.18%
O=[N+]([O-])c1ccc(N/N=C2/CCCCC2c2ccccn2)c([N+](=O)[O-])c1 (stereo not given) -4.9%
O=C1NC[C@H](CCCCN2CCN(CCc3ccccc3)C(=O)C2=O)N(CC2CCCCC2)C1=O -4.53%
O=C1NC[C@H](CCCCN2C[C@H](Cc3ccc(O)cc3)N(CC3CCCCC3)C(=O)C2=O)N(CCc2ccccc2)C1=O 3.83%
Cc1[nH]nc(SCC(=O)NCC(C)C)c1[N+](=O)[O-] 3.57%
CCOc1cc(N2CCOCC2)c(OCC)cc1NC(=O)c1ccc(C)s1 -7.09%
COc1ccc(C(C)(C)C)cc1NC(=O)CN(C)C1=NS(=O)(=O)c2ccccc21 4.86%
Cc1ccc(S(=O)(=O)N[C@H](CO)C(C)C)cc1 4.31%
O=C(Nc1ccc(Br)cc1)c1cc(S(=O)(=O)Nc2ccccn2)ccc1Cl -3.31%
Cc1cc(OCCOc2cccc3cccnc23)c(C)cc1Cl -4.24%
C/C(=N/NC(=O)CCc1ccccc1)c1ccco1 2.7%
CCN(CC)CCNCC(=O)Nc1ccc(Oc2ccccc2)cc1 -5.73%
O=C(Nc1ccccc1F)C1C2C=CC3(O2)C1C(=O)N(c1cccnc1)C3C(=O)NC1CCCCC1 (stereo not given) 4.1%
Cc1ccc(S(=O)(=O)N(C)c2ccc(OCC(=O)OCc3ccc(C#N)cc3)cc2)cc1 5.43%
CSCCC(C(=O)NC(C)(C)C)n1c(-c2ccccc2)nc2ccccc21 (stereo not given) 7.41%
CCCCNS(=O)(=O)c1ccc2nc(SCC(=O)Nc3cc(C)cc(C)c3)[nH]c2c1 -4.15%
COc1cc(CC(=O)N2CCC(n3nccc3NC(=O)C3CC3)CC2)cc(OC)c1OC -0.446%
Cn1cnc(S(=O)(=O)N2C[C@@H](O)COC[C@@H]3O[C@H](CC(=O)NC4CCC4)CC[C@H]32)c1 -0.831%
COc1ccc(NC(=O)CSc2ccc(-c3ccco3)nn2)c(OC)c1 -14.2%
CCOC(=O)[C@]12CCCC=C1N(CCC1=CCCCC1)C(=O)[C@H](CC(=O)N1CCOCC1)C2 8.54%
Cc1nc(CN(C)C(=O)CC2C(=O)NCCN2Cc2ccc(F)cc2)cs1 (stereo not given) 6.54%
CC(=O)Nc1ccc(NC(=O)C(NS(=O)(=O)c2ccc3c(c2)OCCO3)C(C)C)cc1 (stereo not given) 0.533%
Cc1c(Cl)c([N+](=O)[O-])nn1CCCC(=O)NC(C)c1ccccc1 (stereo not given) 7.3%
CNc1ccc(NC(C)=O)cc1[N+](=O)[O-] -0.656%
Cc1[nH]c2ccccc2c1C(=O)c1cc([C@H](NC(=O)OC(C)(C)C)C(C)C)sc1N -28%
CCC(NC(=O)c1ccccc1NC(=O)c1ccccc1)C(=O)NNC(=O)CSc1nc2ccccc2o1 (stereo not given) -24.4%
O=C(COc1ccc(Cl)cc1)NCc1nnc(SCC(=O)NCC2CCCO2)o1 (stereo not given) 17.7%
CC1(C(=O)NCc2ccccc2)CSCC(=O)N1CCCN1CCOCC1 (stereo not given) -1.18%
CC1(C(=O)Nc2ccc3c(c2)OCCO3)CSCC(=O)N1CCOc1ccccc1 (stereo not given) -5.39%
Clc1ccc(-c2nc3ccccn3c2CN2CCSCC2)cc1 -7.53%
COC(=O)c1ccc2nc(-c3ccccc3)c(Cc3ccc(OC)cc3C)n2c1 0.0747%
COC(=O)[C@]12CCCCC=C1N(Cc1ccc3c(c1)OCO3)C(=O)[C@H](CC(=O)N1CCOCC1)C2 7.68%
COc1cccc(CNC(=O)C2CCN(S(=O)(=O)c3cccc4cccnc34)CC2)c1 -4.19%
O=C(NCc1ccccn1)c1cnc2sccn2c1=O -1.07%
O=C(Oc1cccc(C(=S)N2CCOCC2)c1)c1cccc(Cl)c1 -18.4%
CC(C)c1ccc(Cc2nnc(NCCCO)[nH]c2=O)cc1 4.24%
Cc1ccc(Nc2ncnc3c2cnn3C)c(C)c1 8.85%
O=S(=O)(NCCc1ccc(F)cc1)c1cccc2cccnc12 -7.51%
Cc1c(NC(=O)CSc2nnnn2-c2ccc(C(=O)O)cc2)c(=O)n(-c2ccccc2)n1C 5.09%
